NS1 function inh = influenza NS1 inhibition; AID 2326; Potency, µM (doses to about 46.1 µM); 0.4% of 270,000 active; calls by dose curve; further: actives are rising curves; nearly all actives have a fitted effect of over 50% in size
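Recovery from NS1-induced slow growth read by OD600 in budding yeast switched to galactose assay medium (pH 6.0, -URA) at 1:100 dilution. Compound 23 nl per well; the matching strain lacking NS1 serves as control.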
Pf growth 96h = P. falciparum growth inhibition at 96 hours; P. falciparum luciferase reporter growth, 96 h; Potency, µM (titrated, usually from 28.7 µM), usual class: inhibitors; 6.9% of 320,000 active; AID 504834
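Two parasite generations (96 h, 37 C, 5% CO2) of compound exposure in infected erythrocytes (0.05% parasitemia, 2% hematocrit). Luciferase-reporter P. falciparum; decreased luminescence indicates inhibited growth, aimed at apicoplast-acting delayed death.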
Cycloheximide cs = counter-screen hit for Shiga toxin inhibitors, cycloheximide; cell reporter, cycloheximide protein synthesis inhibition counterscreen; max response, %; 12% of 300,000 active; in the data active means max response mostly above about 13%, no sharp cut-off; inactive means mostly below about 14%; further: read at 38.3 µM for the half of the compounds with a filed dose
Shiga inhibitor = Shiga toxin inhibition; Vero cells, Shiga toxin protein synthesis inhibition reporter; inhibition, % at 38.7 µM; 9.2% of 290,000 active; AID 2315; in the data active means inhibition mostly above about 28%, no sharp cut-off; inactive means mostly below about 43%
Sm TGR block = blocks Schistosoma mansoni thioredoxin glutathione reductase; Potency, µM (top dose mostly 114 µM), hits mostly inhibitors; purified TGR, DTNB reduction, TNB absorbance 405 nm; Q962Y6; 3% of 360,000 active; further: nearly all actives have a fitted effect of over 60% in size
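TGR 20 nM + NADPH 100 uM (dispensed conc.), cpd preinc 15 min RT; start with NADPH (500 uM addition) then DTNB (15 mM addition). Kinetic TNB absorbance, 405 nm filter. Four-parameter Hill fit across titration.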
Pf growth 48h = inhibits P. falciparum growth in the first generation, 48 h; P. falciparum luciferase growth in erythrocytes, 48 h; AID 504832; 5.9% of 310,000 active; Potency, µM (highest dose often 28.7 µM), hits mostly inhibitors
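Cell-based growth assay: transgenic P. falciparum expressing firefly luciferase, cultured in red cells within RPMI 1640 containing 0.5% w/v Albumax, 24 mM bicarbonate and gentamycin. A drop in luciferase activity indicates inhibition.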
Numbers stand for hits. In the library only some 21% were active in any assay of this set; here they are far more common. Unless noted, the call rests on the fitted dose curve; in most records, active means well fitted curve in the direction sought with a large enough effect; inconclusive means small, poorly fitted or top-dose-only effect, or another doubt; inactive means no such curve, though single readings can be large; an effect the other way counts as inactive or inconclusive.

Screening Cc1nc2ccccc2c(=O)n1NC(=O)c1c(F)cccc1F returned NS1 function inh inactive, Pf growth 96h inactive, Cycloheximide cs inactive, Shiga inhibitor inactive, Sm TGR block inactive and Pf growth 48h inactive.
`COc1ccc(CCNC(=O)c2ccc(SC)cc2OC)cc1` gave NS1 function inh inactive, Pf growth 96h 2.62µM, Cycloheximide cs inactive, Shiga inhibitor inactive, Sm TGR block inactive and Pf growth 48h inconclusive.
For Oc1c(Cl)cc(Cl)cc1/C=N/c1nc(-c2ccc(Cl)cc2)cs1 the results were NS1 function inh inactive, Pf growth 96h inconclusive, Cycloheximide cs inactive, Shiga inhibitor inactive, Sm TGR block inconclusive and Pf growth 48h inactive.
Screening CCOC(=O)c1ccc(N2C(=O)CC(NC3CCN(C(=O)c4cccc(Cl)c4)CC3)C2=O)cc1 (centres undefined) returned NS1 function inh inactive, Pf growth 96h inactive, Cycloheximide cs inactive, Shiga inhibitor inactive, Sm TGR block 50µM and Pf growth 48h inconclusive.
O=C(Oc1ccccc1F)c1nc(SCc2ccc(F)cc2)ncc1Cl was read as Sm TGR block inactive.
Screening COC(=O)c1cc(/C=C/c2ccccc2)[nH]n1 returned NS1 function inh inactive, Pf growth 96h inactive, Cycloheximide cs 20, Shiga inhibitor 25, Sm TGR block inactive and Pf growth 48h inactive.
CC(C)c1nnc(NC(=O)CSc2nc3ccccc3[nH]2)s1 was read as Pf growth 96h inactive, Cycloheximide cs inactive, Shiga inhibitor inactive, Sm TGR block inactive and Pf growth 48h inactive.
Fc1ccc(NC(=S)Nc2ccccc2Cl)cc1 was read as NS1 function inh inactive, Pf growth 96h inactive, Cycloheximide cs inactive, Shiga inhibitor inactive, Sm TGR block inconclusive and Pf growth 48h inactive.
For NC(=O)OCC(COC(N)=O)c1ccccc1 the results were NS1 function inh inactive, Pf growth 96h inactive, Cycloheximide cs inactive, Shiga inhibitor inactive, Sm TGR block inactive and Pf growth 48h inactive.
CCn1c(C(=O)Nc2c(C)cccc2C)cc2sc(Cl)cc21 was read as Sm TGR block inactive.
Cc1cc(C(C)c2ccccc2)c(O)c(CN2CCOCC2)c1C (centres undefined) was read as NS1 function inh inactive, Pf growth 96h inactive, Cycloheximide cs inactive, Shiga inhibitor inactive, Sm TGR block inactive and Pf growth 48h 1.85µM.
Screening NC(=O)c1ccc[n+](Cc2ccc(-c3ccccc3)cc2)c1 returned NS1 function inh inactive, Pf growth 96h 7.38µM, Cycloheximide cs inactive, Shiga inhibitor inactive and Sm TGR block inactive.
Screening CCOc1cccc2sc(N(CCCN(C)C)C(=O)c3ccc(C(=O)c4ccccc4)cc3)nc12 returned NS1 function inh inactive, Pf growth 96h 10µM, Cycloheximide cs inactive, Shiga inhibitor inactive, Sm TGR block inactive and Pf growth 48h inconclusive.
CCc1ccc(OCC(=O)NCc2nc(-c3cccc(C)c3)no2)c(Br)c1 was read as Sm TGR block inactive.
COC(=O)[C@@]1(Cc2ccc(F)cc2)[C@H]2c3cc(C(=O)N4CCCC4)n(CCc4ccccn4)c3C[C@H]2CN1C(=O)c1ccccc1 was read as NS1 function inh inactive, Pf growth 96h 2.1µM, Cycloheximide cs inactive, Shiga inhibitor inactive, Sm TGR block inactive and Pf growth 48h 3.3µM.
O=C(Nc1ccc(Cl)cn1)c1ccc2c(Cl)c3c(nc2c1)CCC3 was read as NS1 function inh inactive, Pf growth 96h inactive, Cycloheximide cs 35, Shiga inhibitor 64, Sm TGR block inactive and Pf growth 48h inactive.
Screening Cc1cccc([C@@H]2[C@@H]3C(=O)N(Cc4ccccc4)C(=O)[C@@H]3[C@]3(Cc4ccccc4)C(=O)N(c4ccccc4)C(=O)N23)c1 returned Pf growth 96h 8.28µM, Sm TGR block inactive and Pf growth 48h 10.4µM.
For COCCn1c(SCc2cccnc2)nnc1-c1ccco1 the results were NS1 function inh inactive, Pf growth 96h 9.28µM, Cycloheximide cs inactive, Shiga inhibitor inactive, Sm TGR block 28.2µM and Pf growth 48h inactive.
CCOC(=O)c1sc2nc(C)nc(SC(C)C(=O)N(C)c3ccccc3)c2c1C (centres undefined) was read as Pf growth 96h 9.3µM, Sm TGR block inactive and Pf growth 48h 12µM.
`NNC(=O)CN1C(=O)Nc2ccc(Br)cc2C1c1ccccc1` (centres undefined) gave NS1 function inh inconclusive, Pf growth 96h inactive, Cycloheximide cs inactive, Shiga inhibitor inactive, Sm TGR block inactive and Pf growth 48h inconclusive.
